In PMC4336329 (PLoS ONE, 2015):
The whole screen tested about 310,000 compounds, of which about 14,000 (4.5%) showed an effect of 50% or more. Effects have a minus sign here. What follows is part of a selection rich in strong results, with near analogues and random picks from the rest.

Target: human ether-à-go-go-related gene (hERG) potassium channel (human, UniProt Q12809)
Assay: primary screen, population patch clamp on CHO cells stably expressing hERG; higher = less effect of the substance
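Further: peak tail current of the secondary pulse compared with the same well before compound.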

Sequence of human ether-à-go-go-related gene (hERG) potassium channel (Q12809 whole entry, looked up): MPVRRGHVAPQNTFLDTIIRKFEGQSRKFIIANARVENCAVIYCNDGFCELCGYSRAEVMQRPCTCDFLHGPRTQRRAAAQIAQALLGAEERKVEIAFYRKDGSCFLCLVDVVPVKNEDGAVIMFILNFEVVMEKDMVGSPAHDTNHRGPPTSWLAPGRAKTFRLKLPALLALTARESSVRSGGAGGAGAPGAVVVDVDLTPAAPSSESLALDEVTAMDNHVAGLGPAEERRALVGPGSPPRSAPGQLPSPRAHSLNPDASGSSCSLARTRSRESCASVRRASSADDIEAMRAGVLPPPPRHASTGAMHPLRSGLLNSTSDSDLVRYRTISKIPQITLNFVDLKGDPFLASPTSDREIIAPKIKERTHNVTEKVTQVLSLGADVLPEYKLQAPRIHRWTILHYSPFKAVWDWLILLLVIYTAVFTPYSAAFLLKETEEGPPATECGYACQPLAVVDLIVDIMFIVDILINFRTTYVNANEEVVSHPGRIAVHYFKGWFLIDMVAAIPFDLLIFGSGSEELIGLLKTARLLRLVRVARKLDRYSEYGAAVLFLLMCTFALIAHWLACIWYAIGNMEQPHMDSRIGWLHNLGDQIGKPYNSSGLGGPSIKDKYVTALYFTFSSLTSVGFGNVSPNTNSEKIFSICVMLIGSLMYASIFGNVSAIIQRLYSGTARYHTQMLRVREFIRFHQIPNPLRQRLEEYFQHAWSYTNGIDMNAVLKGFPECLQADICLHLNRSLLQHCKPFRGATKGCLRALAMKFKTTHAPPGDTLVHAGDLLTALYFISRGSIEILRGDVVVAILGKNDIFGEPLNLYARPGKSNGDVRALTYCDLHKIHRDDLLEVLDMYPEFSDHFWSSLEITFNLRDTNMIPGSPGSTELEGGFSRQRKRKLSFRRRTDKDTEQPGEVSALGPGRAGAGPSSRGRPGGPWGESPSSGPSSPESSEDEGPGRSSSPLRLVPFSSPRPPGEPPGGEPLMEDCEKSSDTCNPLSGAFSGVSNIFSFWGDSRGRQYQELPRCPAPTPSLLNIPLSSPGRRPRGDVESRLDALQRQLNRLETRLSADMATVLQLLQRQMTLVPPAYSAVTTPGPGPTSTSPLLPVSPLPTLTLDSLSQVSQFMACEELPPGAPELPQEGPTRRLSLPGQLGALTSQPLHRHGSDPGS

Row | Compound | hERG current change (%, negative = inhibition) at 10uM
1 | CCOc1ccc(C2c3[nH]c4ccccc4c3CCN2CCCn2cccn2)cc1 (stereo not shown) | -68.7%
2 | O=C(COc1cccc(-n2cnnn2)c1)Nc1ccc([N+](=O)[O-])cc1 | -43.6%
3 | CCOC(=O)c1csc(NC(=O)c2ccccc2)n1 | -8.86%
4 | CCCOc1ccc(C(=O)C(CN2CCOCC2)c2ccccc2)cc1 (stereo not shown) | -8.97%
5 | CCS(=O)(=O)N1CCCC(C(=O)NCCN2CCC(Cc3ccccc3)CC2)C1 (stereo not shown) | -59.1%
6 | Cc1sc2ncn(/N=C/c3ccco3)c(=O)c2c1C | -2.43%
7 | Cc1cc(Cn2ccnc2)c(C)c([N+](=O)[O-])c1Cn1ccnc1 | -7.19%
8 | Cc1ccc(-c2nnc(-c3cc(C)on3)o2)cc1 | 19.6%
9 | CC(C)N1CCC(N2CCN(C3CCCCC3)CC2CCO)CC1 (stereo not shown) | 18.9%
10 | O=[N+]([O-])c1ccc(N2CCNCC2)cc1NCC1CCCO1 (stereo not shown) | -22.1%
11 | NC(Cc1ccc(O)c([N+](=O)[O-])c1)C(=O)O (stereo not shown) | 15.2%
12 | O=C(CN1CCC(n2nnc3cc(F)ccc32)CC1)NC1CC1 | -4.99%
13 | COc1ccc(/C=C/C(=O)Nc2ccccc2C(=O)NCC(c2ccc(OC)cc2)N(C)C)cc1 (stereo not shown) | -49.6%
14 | COc1ccc(C(=O)Nc2ccc(NC(=O)c3cccs3)cc2)cc1Cl | 27.5%
15 | Cc1cccc(-n2c(C)cc(C(=S)N3CCOCC3)c2C)c1C | -7.9%
16 | CCc1cc2c(N3CCN(c4ccccc4)CC3)ncnc2s1 | -43.5%
17 | O=C(c1ccc(F)cc1)N1CCN(C2=NS(=O)(=O)c3ccccc32)CC1 | -15.8%
18 | O=c1cc(-c2ccccc2Cl)oc2ccc([N+](=O)[O-])c(O)c12 | 9.93%
19 | COc1ccc(C(NC(N)=O)c2ccccc2)cc1 (stereo not shown) | 10.3%
20 | NC(=O)CC(NC(=O)c1cccc(Br)c1)c1ccc(NC2CCC2)c([N+](=O)[O-])c1 (stereo not shown) | -59.8%
21 | COC(=O)CCCNC(=O)CC1C(=O)NCCN1Cc1ccoc1 (stereo not shown) | 22.1%
22 | c1cnc(-c2noc(CN3CCN(C4CCCC4)CC3)n2)cn1 | 18.7%
23 | COc1cc(OC)c(OC)cc1CN1CCN(S(=O)(=O)c2ccc(F)cc2)CC1.O=C(O)C(=O)O | -7.69%
24 | CC1(C)Cc2c(cnn2-c2ccc(F)cc2)C(NC(=O)C2=NNC(=O)CC2)C1 (stereo not shown) | -68.4%
25 | O=C(c1cccc(S(=O)(=O)NCc2ccccc2)c1)N1CCN(c2cccc(C(F)(F)F)c2)CC1 | -4.17%
